# Reference: ChEMBL document CHEMBL3988442, “University of Dundee, Small-Polar-MMV Screening Library” (2021)
# Screen size: about 69,000 compounds; about 420 (0.61%) showed an effect of 50% or more. Many of the other results were omitted from the sample, so strong results are more common in it than they were.
# Target: T1, Histidine--tRNA ligase (Leishmania infantum) (UniProt A4I591)
# T1 sequence (whole entry): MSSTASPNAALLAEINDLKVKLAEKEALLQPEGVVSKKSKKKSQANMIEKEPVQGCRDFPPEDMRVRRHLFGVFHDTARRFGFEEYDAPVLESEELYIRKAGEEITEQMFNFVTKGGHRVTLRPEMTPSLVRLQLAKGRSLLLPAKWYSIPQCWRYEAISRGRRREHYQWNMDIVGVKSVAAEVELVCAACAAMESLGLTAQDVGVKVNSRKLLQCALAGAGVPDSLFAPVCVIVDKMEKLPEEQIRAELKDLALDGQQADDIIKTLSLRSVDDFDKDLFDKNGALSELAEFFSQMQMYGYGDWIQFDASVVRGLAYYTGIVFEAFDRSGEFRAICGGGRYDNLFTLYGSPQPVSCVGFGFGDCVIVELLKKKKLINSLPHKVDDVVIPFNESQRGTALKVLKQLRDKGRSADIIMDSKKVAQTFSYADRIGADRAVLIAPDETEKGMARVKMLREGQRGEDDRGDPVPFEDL
# Assay: Leishmania infantum Histidine tRNA synthetase (LdHisRS)
# Type: functional
# Design: scale not given: in the data most compounds retested in dose-response had high values
# Settings: 30 µM
row,Structure (SMILES),Percent Effect
1,C[C@H](NC(=O)N1CCC(Cc2ccccc2)CC1)C(=O)O,-5%
2,CN(C)C(=O)[C@H]1C[C@@H]2CN(c3ncccn3)C[C@H]1O2,22.2%
3,CS(=O)(=O)NCC1CCCN(C(=O)Nc2cccc3ccccc23)C1 (configuration not stated),33%
4,Cc1nccn1-c1ccc(NS(=O)(=O)c2cccnc2)cn1,33.7%
5,O=C(NCCCC(=O)N1CCN(CC2CC2)c2ccccc21)C1CC1,11.8%
6,COCc1ccccc1CNc1nnc(C)c(C)c1C#N,12.3%
7,O=C(Nc1c(N2CCCC2)cccc1N1CCCC1)c1ccccn1,84.6%
8,NC(=O)CN(Cc1ccc(Br)cc1)C(=O)c1ccccn1,7.29%
9,Cn1nc2c(cc1=O)CN(c1nc3ccccc3s1)CC2,90.9%
10,COC[C@]12COC[C@H]1CN(S(=O)(=O)c1cccnc1)C2,14%
11,CS(=O)(=O)N1C[C@@H]2CC[C@H](C1)N(Cc1ccsc1)C2,31.2%
12,Nc1nccc(C2CN(Cc3ccc(-c4ccccc4C(=O)O)o3)C2)n1,54.9%
13,CNc1cc(-c2ccc(COCCN)cc2)c2cc[nH]c2n1,20.5%
14,CC(C)c1ccc(C(=O)O)cc1S(=O)(=O)Nc1ccc(=O)n(C)c1,84.6%
15,O=C1C[C@H]2[C@@H](CCN2C(=O)c2ccc[nH]2)N1CCN1CCCC1,8.06%
16,Cn1nc2c(cc1=O)CN(Cc1nnc(-c3ccco3)o1)CC2,76.6%

row,Structure (SMILES),Percent Effect
1,Cc1cc(=O)n(C)cc1NC(=O)CC1CCC1,75%
2,CC(=O)N1CCN(c2ccccc2CNc2ccc3[nH]ncc3c2)CC1,57.5%
3,COCCC(=O)N1CCN(CC2CC2)c2ccccc21,26.5%
4,O=C(CSc1ccccc1)N1C[C@H]2CC[C@@H]1CN(Cc1ccncc1)C2,12.9%
5,Cc1ccccc1-c1ncc(CNCc2csc(C(C)C)n2)s1,20%
6,Cc1ccc(F)cc1CC(=O)N1CC[C@@]2(O)CCNC[C@H]2C1,4.92%
7,Cc1nnc(NCCc2coc(-c3ccc(F)cc3)n2)c(C#N)c1C,48.6%
8,Cc1cc(N2CCN(CCO)CC2)nc(-c2ccncc2)n1,20%
9,CC1CCN(C(=O)[C@H]2C[C@@H]3CCN(CC4CCOCC4)C[C@@H]3O2)CC1,12%
10,Cc1nnc([C@]23COC[C@H]2CN(Cc2cnn(C)c2)C3)o1,27.4%
11,Cc1cccc(C)c1-c1cc(NCCO)nc2[nH]ccc12,10%
12,O=C(NCc1cccnc1N1CCc2ccccc2C1)c1cc(=O)[nH][nH]1,50%
13,Cn1nc2c(cc1=O)CN(Cc1nc(-c3ccsc3)no1)CC2,27.6%
14,Cc1cccc(CN2CC[C@@H]3[C@@H]2CCN3C(=O)c2cc(C)oc2C)n1,25.6%
15,CS(=O)(=O)N1C[C@H]2N(c3ncccn3)CCC[C@@]2(C(=O)NCC2CC2)C1,6.36%
16,Cc1nc(CN2CC[C@H]3[C@H]2CCN3c2nncs2)cs1,17.5%
